The text below walks through data of the supplement of paper PMC10933113.

Molecules are shown by their SMILES. Counter-ions that a name gives are not always drawn. ± gives the uncertainty stated by the source.

For the first assay, the system named is KeratinoSens (HaCaT ARE-luciferase) cells. Nature of the assay: Nrf2/ARE luciferase activation call in qHTS KeratinoSens assay (1 = active, 0 = inactive).
Conditions: not given;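 active = curve rank above 3; inactive = curve rank 0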
For `CC(C)NCC(O)COc1ccc(COCCOC(C)C)cc1.CC(C)NCC(O)COc1ccc(COCCOC(C)C)cc1.O=C(O)/C=C/C(=O)O` (stereo unspecified), the “Nrf2/ARE luciferase activation call” value was “not active ARE inducer (skin sensitizer alert) (inactive)”.
Same read-out and setting: in the case of `COC[C@H](c1ccc(C(F)(F)F)cc1)N1CCN(C2(C)CCN(C(=O)c3c(C)ncnc3C)CC2)C[C@H]1C.O=C(O)/C=C\C(=O)O` it was “not active ARE inducer (skin sensitizer alert) (inactive)”; in that of `CN(C)CCN(Cc1ccccc1)c1ccccn1.O=C(O)CC(O)(CC(=O)O)C(=O)O`, “not active ARE inducer (skin sensitizer alert) (inactive)”; in that of `CCCc1nn(C)c2c(=O)[nH]c(-c3cc(S(=O)(=O)N4CCN(C)CC4)ccc3OCC)nc12.O=C(O)CC(O)(CC(=O)O)C(=O)O`, “not active ARE inducer (skin sensitizer alert) (inactive)”.
Take `CCn1cc[n+](C)c1.O=S(=O)([O-])C(F)(F)F`: the “Nrf2/ARE luciferase activation call” value is “not active ARE inducer (skin sensitizer alert) (inactive)”.
Regarding `CN(C)CCOC(C)(c1ccccc1)c1ccccn1.O=C(O)CCC(=O)O` (stereo unspecified), the “Nrf2/ARE luciferase activation call” value is “not active ARE inducer (skin sensitizer alert) (inactive)”.

The next assay concerns THP-1. Kind of assay: CD86 surface expression induction over DMSO control (% over DMSO); higher = stronger dendritic cell activation. The conditions noted are these: exposure time: 24 h. As to the method: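 hCLAT-like CD54 and CD86 surface expression on THP1 cells after 24 h exposure at a single concentration (highest non-cytotoxic concentration, or 100-200 µM if not cytotoxic). Flow cytometry (iQue) was run on 5,000 live cells.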
As to `CCc1oc2ccccc2c1C(=O)c1cc(I)c(O)c(I)c1` [Benziodarone] (100 µM), the “CD86 surface expression induction” value came to 7.99 ± 3.4.
For `C=CC(C)(CCC=C(C)C)OC(=O)CC(C)C` (stereo unspecified) [Linalyl isovalerate] (200 µM), the “CD86 surface expression induction” value was found to be 4.35 ± 0.78.
For `COc1ccc(C(=O)/C(Br)=C\C(=O)O)cc1` [Cytembena] (200 µM), the “CD86 surface expression induction” value was determined as 32 ± 49.
`O=C1OC(OC(=O)c2cccnc2Nc2cccc(C(F)(F)F)c2)c2ccccc21` (stereo unspecified) [Talniflumate] (100 µM): the “CD86 surface expression induction” value is -7.81 ± 1.
Still for that read-out and setting: the value for `Nc1ccc(/N=N/c2ccccc2)c(N)n1` [Phenazopyridine hydrochloride] (100 µM) was -8.42 ± 5.7; that for `CO[C@@]12[C@H](COC(N)=O)C3=C(C(=O)C(C)=C(N)C3=O)N1C[C@@H]1N[C@@H]12` [Mitomycin C] (100 µM) was 60.5 ± 16; that for `COC(=O)CCCCCCCC(=O)OC` [Dimethyl nonanedioate] (200 µM) was -0.54 ± 1.9.
With `Nc1cc(-c2ccncc2)c[nH]c1=O` [Amrinone] (100 µM), the “CD86 surface expression induction” value is -0.14 ± 4.2.
As for `O=C(Oc1ccccc1)c1ccccc1O` [Phenyl salicylate] (200 µM), the “CD86 surface expression induction” value was -3.35 ± 5.3.
With `CC(C)(C)c1cc(O)c(C(C)(C)C)cc1O` [2,5-Di-tert-butylbenzene-1,4-diol] (100 µM), the “CD86 surface expression induction” value is 6.5 ± 4.4.
For the compound `CCOc1ccc2nc(S(N)(=O)=O)sc2c1` [Ethoxzolamide] (200 µM), the “CD86 surface expression induction” value is -1.83 ± 4.6.
Regarding `CCC1OCC(COc2ccc(Oc3ccccc3)cc2)O1` (stereo unspecified) [Diofenolan] (10 µM), the “CD86 surface expression induction” value is -18.9 ± 5.4.
Regarding `O=C(O)CCCCCCCCC(=O)O` [Decanedioic acid] (200 µM), the “CD86 surface expression induction” value was -3.64 ± 3.
On to `O=c1cc(-c2ccccc2)oc2ccccc12` [Flavone] (200 µM), for which the “CD86 surface expression induction” value was determined as 16.4 ± 4.7.
For the compound `Clc1ccc(C(Cn2ccnc2)OCc2c(Cl)cccc2Cl)c(Cl)c1` (stereo unspecified) [Isoconazole] (100 µM), the “CD86 surface expression induction” value came out at 76.1 ± 95.
In the case of `O=c1cc(-c2ccccc2)oc2cc(O)cc(O)c12` [Chrysin] (100 µM), the “CD86 surface expression induction” value is 38.2 ± 51.
As to `O=[N+]([O-])c1cc(Cl)c(Cl)c(Cl)c1Cl` [2,3,4,5-Tetrachloronitrobenzene] (10 µM), the “CD86 surface expression induction” value was -3.95 ± 2.5.
Regarding `C=C1CC[C@H](O)C/C1=C/C=C1\CCC[C@]2(C)[C@@H]([C@H](C)/C=C/[C@H](C)C(C)C)CC[C@@H]12` [Ergocalciferol*] (100 µM), the “CD86 surface expression induction” value was found to be 74 ± 130.
`Clc1ccc2c(c1)Nc1ccccc1S2` [2-Chlorophenothiazine] (100 µM): the “CD86 surface expression induction” value was -11 ± 14.
On to `CCCCCOc1ccccc1/C(=C\SC)n1ccnc1` [Neticonazole] (100 µM), for which the “CD86 surface expression induction” value was 38.9 ± 22.
As to `CCCCCCCC(=O)Oc1c(Br)cc(C#N)cc1Br` [Bromoxynil octanoate] (100 µM), the “CD86 surface expression induction” value is -3.51 ± 5.
As to `NC(=O)n1c(O)c(C(=O)c2cccs2)c2cc(Cl)ccc21` [Tenidap*] (200 µM), the “CD86 surface expression induction” value stood at 98.4 ± 52.
`CC(C)(C)c1ccc(C(=O)CCCCl)cc1` [4'-Tert-butyl-4-chlorobutyrophenone] (100 µM): the “CD86 surface expression induction” value is -2.04 ± 0.44.
Turning to `COc1ccc(C(=O)c2ccc(C)cc2)c(O)c1` [Mexenone] (300 µM), the “CD86 surface expression induction” value was determined as 18.8 ± 32.
Same read-out and setting: in the case of `COc1cc(C(C)C)c2c(c1)S(=O)(=O)N(COc1cc(=O)n3cccc(OCCN4CCCCC4)c3n1)C2=O` (100 µM) it was 117 ± 98.
